These results are taken from PubChem BioAssay (NCI).

Test systems include NCI-H23 lung; NCI-H226 lung; NCI-H322M lung; HOP-62 NSCLC; HOP-92 NSCLC; NCI-H522 lung; A549/ATCC NSCLC; 786-0 renal; COLO 205 colon; DU-145 prostate; K-562 leukemia; MALME-3M melanoma; MDA-MB-231 breast; RXF 393 renal; SF-268 CNS; SF-295 CNS; SF-539 CNS; UACC-257 melanoma; M14 melanoma; NCI-H460 lung.
Common to all, as to test: NCI-60 one-dose screen, 48 h (100 = growth as untreated, 0 = no growth, -100 = all killed)
Details in all cases: 10 µM unless noted

The structures appear in SMILES notation. The panel holds about 83,000 compounds, 20% with a hit somewhere; the sample as a whole holds those more often.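 Values shown are percent growth following 48 h exposure of cells in 96-well plates to a single concentration of compound; below 10 was considered active.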 Unmarked numbers belong to inactive results. Active and inactive are the calls of the source.

For the molecule `CNC(=O)c1cc(Oc2ccc3nc(Nc4ccc(Cl)c(C(F)(F)F)c4)ccc3c2)ccn1`, the growth in the assay on NCI-H23 lung was 72.5%; in the assay with NCI-H226 lung, 56.9%; in the assay with NCI-H322M lung, 89.2%; in the assay on HOP-62 NSCLC, 85.1%; in the assay with HOP-92 NSCLC, 59.2%; in the assay on NCI-H522 lung, 22.7%. Besides, the growth in the assay on A549/ATCC NSCLC is 48.2%; in the assay on 786-0 renal, 85%; in the assay on COLO 205 colon it was 52.6%; in the assay with DU-145 prostate it was 75.7%; with K-562 leukemia it was 40.4%; in the assay on MALME-3M melanoma it was 82.9%. Also, the growth with MDA-MB-231 breast was 77.8%; in the assay with RXF 393 renal, 74.6%; in the assay with SF-268 CNS it was 66.5%; with SF-295 CNS, 66%; with SF-539 CNS, 84.8%; with UACC-257 melanoma it was 46.8%. The growth with M14 melanoma was 48.2%.
Take `O=C1/C(=C\c2cccnc2)SC(=S)N1CCc1ccc(O)cc1`: the growth is 50% with NCI-H23 lung; 94.2% with NCI-H226 lung; 91.5% in the assay on NCI-H322M lung; 45.6% in the assay on HOP-62 NSCLC; 27.4% in the assay on HOP-92 NSCLC; 11.9% in the assay with NCI-H522 lung. Also, the growth in the assay with A549/ATCC NSCLC was 93.9%; with 786-0 renal, 39.1%; with COLO 205 colon, 79.9%; in the assay on DU-145 prostate it was 16.6%; with K-562 leukemia, 36%; in the assay on MALME-3M melanoma, 79.6%. The growth with MDA-MB-231 breast was 47.1%; with RXF 393 renal, 25.1%; in the assay with SF-268 CNS it was 68.5%; with SF-295 CNS it was 94%; in the assay on SF-539 CNS it was 23.2%; in the assay with UACC-257 melanoma, 38.9%. Also, the growth in the assay on M14 melanoma is 60.2%.
Take `COc1ccc2nc(NNC(=O)c3cnccn3)c3cccn3c2c1`: the growth was -24.3% (active) in the assay on NCI-H23 lung; 14.9% in the assay on NCI-H226 lung; 8.34% (active) with NCI-H322M lung; 7.91% (active) in the assay with HOP-62 NSCLC; 29.3% in the assay with HOP-92 NSCLC; -2.64% (active) in the assay on NCI-H522 lung. For the same molecule, the growth in the assay with A549/ATCC NSCLC is 9.52% (active); with 786-0 renal it was -12% (active); in the assay on COLO 205 colon, -27% (active); in the assay on DU-145 prostate, 1.09% (active); in the assay on K-562 leukemia it was 4.97% (active); in the assay on MALME-3M melanoma it was -6.33% (active). The growth in the assay on MDA-MB-231 breast was 5.83% (active); in the assay on RXF 393 renal, 41.2%; in the assay with SF-268 CNS, 9.31% (active); in the assay on SF-295 CNS, 2.1% (active); in the assay on SF-539 CNS it was -19.7% (active); in the assay on UACC-257 melanoma it was -8.01% (active). In addition, in the assay on M14 melanoma, the growth is -37.5% (active).
For `Cc1cc(/C=C\c2ccc3ccccc3[n+]2C)c(O)c2ncccc12`, the growth is -4.98% (active) with NCI-H23 lung; -35.5% (active) with NCI-H226 lung; 8.71% (active) in the assay on NCI-H322M lung; 20.3% with HOP-62 NSCLC; 19.4% with HOP-92 NSCLC; 32.1% in the assay on NCI-H522 lung. Further, the growth was 12% with A549/ATCC NSCLC; 9.72% (active) in the assay with 786-0 renal; 9.56% (active) in the assay with COLO 205 colon; 26.2% with DU-145 prostate; 8.28% (active) in the assay on K-562 leukemia; -4.74% (active) with MALME-3M melanoma. Besides, the growth is 4.71% (active) in the assay on MDA-MB-231 breast; -20.3% (active) in the assay on RXF 393 renal; 14.1% in the assay with SF-268 CNS; 0.202% (active) with SF-295 CNS; -36.9% (active) in the assay on SF-539 CNS; 16.4% in the assay on UACC-257 melanoma. Moreover, the growth with M14 melanoma is -51.6% (active).
For the molecule `CC(=O)OC1CCC2(C)C(=CC3C4CCC(=O)C4(C)CCC32)C1` (stereo not given), the growth in the assay on NCI-H23 lung is 102%; in the assay on NCI-H226 lung, 107%; in the assay on NCI-H322M lung, 113%; in the assay with HOP-62 NSCLC it was 111%; with HOP-92 NSCLC, 101%; in the assay on NCI-H522 lung, 96.9%. In addition, the growth in the assay on A549/ATCC NSCLC was 101%; in the assay on 786-0 renal, 102%; with COLO 205 colon it was 94%; in the assay on DU-145 prostate, 101%; with K-562 leukemia it was 95%; with MALME-3M melanoma it was 112%. Also, the growth with MDA-MB-231 breast is 98.2%; with RXF 393 renal it was 115%; in the assay on SF-268 CNS, 96%; in the assay with SF-295 CNS, 95.5%; with SF-539 CNS it was 99.1%; with UACC-257 melanoma, 110%. The growth in the assay with M14 melanoma was 98%.
Regarding `COC(=O)c1ccc(C2Nc3ccc(S(=O)(=O)Nc4ccc(C)c(C)c4)cc3C3OCCC23)cc1` (stereo not given), the growth is 59.5% with NCI-H23 lung; 85.9% in the assay on NCI-H226 lung; 96% in the assay on NCI-H322M lung; 87.3% in the assay with HOP-62 NSCLC; 86% in the assay with NCI-H460 lung; 66% in the assay with HOP-92 NSCLC. The growth is 78.8% in the assay on A549/ATCC NSCLC; 93.9% with 786-0 renal; 100% in the assay with DU-145 prostate; 40.8% with K-562 leukemia; 77.4% in the assay with MALME-3M melanoma; 83.9% with MDA-MB-231 breast. Also, the growth was 101% in the assay on RXF 393 renal; 78% in the assay with SF-268 CNS; 77.4% with SF-295 CNS; 96.2% in the assay on SF-539 CNS; 79.6% with UACC-257 melanoma; 94.1% in the assay on M14 melanoma.
As to `N#Cc1nc(C#N)c(Sc2ccccc2)c(Sc2ccccc2)c1Sc1ccccc1`, the growth was -42.1% (active) in the assay on NCI-H23 lung; 3.05% (active) with NCI-H226 lung; 23.9% with NCI-H322M lung; -46% (active) in the assay with HOP-62 NSCLC; -44.7% (active) in the assay on NCI-H460 lung; -31.7% (active) in the assay with HOP-92 NSCLC. Further, the growth was 3.65% (active) with A549/ATCC NSCLC; -55.9% (active) with 786-0 renal; -47.8% (active) with DU-145 prostate; -41.2% (active) in the assay on K-562 leukemia; -20.6% (active) in the assay on MALME-3M melanoma; -32.7% (active) with MDA-MB-231 breast. The growth is -38.7% (active) in the assay on RXF 393 renal; -67.6% (active) in the assay with SF-268 CNS; 1.87% (active) in the assay with SF-295 CNS; -86.6% (active) in the assay with SF-539 CNS; -59.2% (active) with UACC-257 melanoma; -28.9% (active) in the assay with M14 melanoma.
Consider `NC(=N\N=C/c1ccccc1[N+](=O)[O-])/C(N)=N\N=C/c1ccccc1[N+](=O)[O-]`, for which the growth in the assay with NCI-H23 lung is 104%; in the assay on NCI-H226 lung, 107%; in the assay with NCI-H322M lung, 146%; with HOP-62 NSCLC, 94%; with HOP-92 NSCLC it was 89%; in the assay on NCI-H522 lung it was 89.3%. Moreover, the growth in the assay on A549/ATCC NSCLC was 114%; in the assay with 786-0 renal, 103%; in the assay with COLO 205 colon, 109%; with DU-145 prostate, 107%; in the assay with K-562 leukemia, 101%; in the assay on MALME-3M melanoma, 146%. The growth is 107% in the assay with MDA-MB-231 breast; 103% in the assay with RXF 393 renal; 99.7% in the assay with SF-268 CNS; 105% in the assay on SF-295 CNS; 97.2% in the assay on SF-539 CNS; 113% with UACC-257 melanoma. For the same molecule, the growth in the assay on M14 melanoma was 111%.
